This note sets out measurements from PubChem BioAssay (Tox21).

A number with no mark means an inactive call. Records with an inconclusive call do not appear. The source made the active and inactive calls. Unless noted, the call rests on the fitted dose curve.

The nature of experiment [1]: qHTS assay to identify small molecule agonists of the sonic hedgehog signaling (Shh) pathway (AID 1259368).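 Further: NIH/3T3-derived 3T3Gli1-Luc cells carrying a stable Gli1-driven firefly luciferase reporter; series mostly up to about 92 µM; nearly all actives have a fitted effect of over 15% in size.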 Summed up:
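A Gli1 transcriptional response element controlled firefly luciferase in 3T3Gli1-Luc cells. Compounds and a positive control were added 4 hr after plating, and cells were incubated a further 24 hr at 37 C before luminescence detection.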
Background: In qHTS, concentration-response curves come from the screen itself.

A short description of experiment [2]: qHTS assay to identify small molecule antagonists of the sonic hedgehog signaling (Shh) pathway (AID 1259369). Further: nearly all actives have a fitted effect of over 45% in size. Summed up: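 For antagonist detection, the reporter line received test compounds together with conditioned medium, incubated 24hr at 37 C, 5% CO2, then luminescence was recorded following 30min room-temperature luciferase reagent incubation.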
For experiment [3], the target named is Estrogen receptor beta (Homo sapiens) (UniProt Q92731). Put plainly: qHTS assay to identify small molecule antagonists of the estrogen receptor beta (ER-beta) signaling pathway (AID 1259378; active means well fitted inhibition curve with a large enough effect in the signal ratio in the repeat runs, not every such curve was filed as active; the % refers to the signal ratio). Summed up: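 ER-beta-UAS-bla HEK293T (GripTite) cells in 2% charcoal-stripped FBS medium were preincubated 6 hr at 37C, dosed with compound, then stimulated with 1 nM E2 (final) for 16 hr; beta-lactamase reporter read by B/G FRET fluorescence after 2 hr substrate loading.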

A short description of experiment [4]: qHTS assay to identify small molecule agonists of the androgen receptor (AR) signaling pathway in the presence of an antagonist - cell viability counter screen (AID 1259379; active means well fitted curve in the direction sought with a large enough effect in the repeat runs; an effect the other way counts as inactive or inconclusive;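 further: MDA-kb2 human breast cancer cells carrying an MMTV luciferase reporter; series mostly up to about 92 µM; nearly all actives have a fitted effect of over 25% in size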). The procedure, abridged: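 Seed MDA-kb2 at 3,000 cells/well; incubate 5 hr, 37C, 0% CO2. Add nilutamide to 3.0uM final, then pin compounds at 15 concentrations. Incubate 16 hr. Add CellTiter-Fluor at 15 hr, read fluorescence after 1 hr.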

Experiment [5] can be described thus: qHTS assay to identify small molecule antagonists of the estrogen receptor beta (ER-beta) signaling pathway - cell viability counter screen (AID 1259382; active means well fitted curve in the direction sought with a large enough effect in the repeat runs; an effect the other way counts as inactive or inconclusive; further: series mostly up to about 92 µM; nearly all actives have a fitted effect of over 55% in size). The procedure, abridged: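 In this multiplexed counter screen, cells were seeded at 2,000 per well in medium with 2% charcoal-stripped FBS and incubated 6 hr before compound and 1nM final E2 were added. Sixteen hours later, ATP-based luminescence reported viability.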

The target of experiment [6] is Estrogen receptor (Homo sapiens) (UniProt P03372). Kind of experiment: qHTS assay to identify small molecule agonists of the estrogen receptor alpha (ER-alpha) signaling pathway in the presence of an antagonist (AID 1259383). Further: top concentration of the series differs between compounds; nearly all actives have a fitted effect of over 15% in size. The procedure, abridged:
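Stably transfected VM7Luc4E2 reporter cells, kept 5 days in charcoal-stripped serum, received ICI-182,780 at 10.0nM final before compound addition. Following 22hr incubation at 37C and 5% CO2, luciferase signal was read by luminescence.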

Experiment [7] in a line: qHTS assay to identify small molecule agonists of the estrogen receptor alpha (ER-alpha) signaling pathway in the presence of an antagonist - cell viability counter screen (AID 1259386; active means well fitted curve in the direction sought with a large enough effect in the repeat runs; an effect the other way counts as inactive or inconclusive;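 further: series mostly up to about 92 µM; cells exposed to compounds for 22 h at 37 °C before the viability read; nearly all actives have a fitted effect of over 30% in size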). The procedure, abridged: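 Viability counter screen using VM7Luc4E2 (full-length ER-alpha, four ERE-luciferase). The cells were treated with compounds alongside ICI-182,780 10.0nM for 22hr, and live-cell protease fluorescence was quantified with CellTiter-Fluor.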

Experiment [8] concerns the target Progesterone receptor (Homo sapiens) (UniProt P06401). Put plainly: qHTS assay to identify small molecule agonists of the progesterone receptor (PR) signaling pathway (AID 1346784). Further: nearly all actives have a fitted effect of over 30% in size. Further: potency means the concentration at half of the fitted maximal effect. Summed up:
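HEK 293T PR-UAS-bla reporter cells, 2% charcoal-stripped FBS; 6 hr settle at 37C/5% CO2, compound (DMSO) 16 hr, LiveBLAzer B/G FRET substrate 2 hr RT, fluorescence intensity read.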

Experiment [9] shares this target. Kind of experiment: qHTS assay to identify small molecule antagonists of the progesterone receptor (PR) signaling pathway (AID 1346795; active means well fitted inhibition curve with a large enough effect in the signal ratio in the repeat runs, not every such curve was filed as active; the % refers to the signal ratio). Summed up: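 Beta-lactamase reporter, HEK293T PR-UAS-bla line; 2% charcoal-stripped FBS; 6 hr pre-incubation, 37C/5% CO2. Compound + R5020 1 nM final, 16 hr. LiveBLAzer B/G FRET substrate, 2 hr RT; fluorescence intensity read.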

Experiment [10] in a line: qHTS assay to identify small molecule antagonists of the progesterone receptor (PR) signaling pathway - cell viability counter screen (AID 1346798; active means well fitted curve in the direction sought with a large enough effect in the repeat runs; an effect the other way counts as inactive or inconclusive; further: series mostly up to about 92 µM; nearly all actives have a fitted effect of over 50% in size). The procedure, abridged: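 Luminescence readout (CellTiter-Glo, 30 min, RT) of viability in PR-UAS-bla HEK293T cells exposed to compound and R5020 agonist for 16 hr at 37C, 5% CO2; run in the same wells as the beta-lactamase reporter read.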

Experiment [11] in a line: qHTS assay to identify small molecule agonists of the TGF-beta/Smad signaling pathway - cell viability counter screen (AID 1346829; active means well fitted curve in the direction sought with a large enough effect in the repeat runs; an effect the other way counts as inactive or inconclusive; further: top concentration of the series differs between compounds; nearly all actives have a fitted effect of over 45% in size). The procedure, abridged:
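Compound-treated SBE-bla HEK 293T cells (5 hr, 37 C) were assessed for viability with CellTiter-Glo in parallel with the reporter read.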

Experiment [12] is described as follows: qHTS assay to identify small molecule agonists of the TGF-beta/Smad signaling pathway (AID 1346859; active means well fitted activation curve with a large enough effect in the signal ratio in the repeat runs, not every such curve was filed as active; the % refers to the signal ratio; further: series mostly up to about 77 µM). The procedure, abridged: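 Read-out: fluorescence at 460 and 530 nm (405 nm excitation) after a 2 hr room-temperature incubation with beta-lactamase FRET substrate. SBE-bla HEK 293T cells had been treated with test compounds for 5 hr at 37 C.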
The target of experiment [13] is Thyrotropin-releasing hormone receptor (Homo sapiens) (UniProt P34981). Kind of experiment: qHTS assay to identify small molecule antagonists of the thyrotropin-releasing hormone receptor (TRHR) signaling pathway (AID 1346877; active means well fitted inhibition curve with a large enough effect in the repeat runs, not every such curve was filed as active; further: series mostly up to about 51 µM). Summed up: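 Following an 18 h incubation at 37 °C and a 2 h calcium dye load, TRHR-HEK293 cells were exposed to compound (5 min, room temperature) and challenged with TRH, 1 nM final.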

The nature of experiment [14]: qHTS assay to identify small molecule agonists of the estrogen receptor beta (ER-beta) signaling pathway - cell viability counter screen (AID 1259380; active means well fitted curve in the direction sought with a large enough effect in the repeat runs; an effect the other way counts as inactive or inconclusive; further: nearly all actives have a fitted effect of over 30% in size). The procedure, abridged:
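CellTiter-Glo read, 30 min RT, same wells as bla assay; cells ER-beta-UAS-bla HEK293T; 16 hr compound, 37C; medium 2% charcoal-stripped FBS.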

The target of experiment [15] is Androgen receptor (Homo sapiens) (UniProt P10275). Kind of experiment: qHTS assay to identify small molecule agonists of the androgen receptor (AR) signaling pathway in the presence of an antagonist (AID 1259381). Further: nearly all actives have a fitted effect of over 15% in size. Summed up: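 Test compounds at 15 concentrations were incubated for 16hr with MDA-kb2 reporter cells in presence of 3.0uM nilutamide (final). Signal: ONE-Glo luciferase luminescence.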

Experiment [16] addresses Thyrotropin receptor (Homo sapiens) (UniProt P16473). Kind of experiment: qHTS assay to identify small molecule antagonists of the thyroid stimulating hormone receptor (TSHR) signaling pathway (AID 1259385). Further: nearly all actives have a fitted effect of over 20% in size. The procedure, abridged: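 TSHR-HEK293 cells were plated and held 18 h at 37C/5% CO2, then given compound plus Ro20-1724 and stimulated with TSH at 1.5 ng/mL final. After 30 min at room temperature, cAMP was detected with cAMP-d2/anti-cAMP-cryptate (1 h) by fluorescence.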

Experiment [17] in a line: qHTS assay to identify small molecule agonists of the progesterone receptor (PR) signaling pathway - cell viability counter screen (AID 1346799). Further: nearly all actives have a fitted effect of over 45% in size. The procedure, abridged:
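HEK293T PR-UAS-bla, 3,000 cells/well, 2% charcoal-stripped FBS; 6 h settle, compound 16 h at 37C/5% CO2; LiveBLAzer 2 h RT, then CellTiter-Glo 30 min RT, luminescence read.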

Experiment [18] in a line: qHTS assay to identify small molecule antagonists of the TGF-beta/Smad signaling pathway - cell viability counter screen (AID 1346824; active means well fitted curve in the direction sought with a large enough effect in the repeat runs; an effect the other way counts as inactive or inconclusive; further: nearly all actives have a fitted effect of over 50% in size). Summed up: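 SBE-bla HEK 293T cells were plated overnight at 37 C, then given compounds in DMSO plus TGF-beta1 (added as 0.25 ng/mL solution) for 5 hr. After the bla read, CellTiter-Glo was added to the same wells and luminescence read after 30 min at room temperature.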

A short description of experiment [19]: qHTS assay to identify small molecule agonists or antagonists of the thyroid stimulating hormone receptor (TSHR) signaling pathway - wild type cell line counter screen (AID 1259384). The procedure, abridged:
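Wild-type HEK293 cells were plated 18 h at 37 C/5% CO2, pin-dosed with compound plus Ro20-1724 medium, held 30 min at room temperature, then given cAMP-d2 and anti-cAMP-cryptate; fluorescence was read after 1 h. Fifteen concentrations, triplicate.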

Sequence of Estrogen receptor (Homo sapiens) (P03372 whole entry, looked up): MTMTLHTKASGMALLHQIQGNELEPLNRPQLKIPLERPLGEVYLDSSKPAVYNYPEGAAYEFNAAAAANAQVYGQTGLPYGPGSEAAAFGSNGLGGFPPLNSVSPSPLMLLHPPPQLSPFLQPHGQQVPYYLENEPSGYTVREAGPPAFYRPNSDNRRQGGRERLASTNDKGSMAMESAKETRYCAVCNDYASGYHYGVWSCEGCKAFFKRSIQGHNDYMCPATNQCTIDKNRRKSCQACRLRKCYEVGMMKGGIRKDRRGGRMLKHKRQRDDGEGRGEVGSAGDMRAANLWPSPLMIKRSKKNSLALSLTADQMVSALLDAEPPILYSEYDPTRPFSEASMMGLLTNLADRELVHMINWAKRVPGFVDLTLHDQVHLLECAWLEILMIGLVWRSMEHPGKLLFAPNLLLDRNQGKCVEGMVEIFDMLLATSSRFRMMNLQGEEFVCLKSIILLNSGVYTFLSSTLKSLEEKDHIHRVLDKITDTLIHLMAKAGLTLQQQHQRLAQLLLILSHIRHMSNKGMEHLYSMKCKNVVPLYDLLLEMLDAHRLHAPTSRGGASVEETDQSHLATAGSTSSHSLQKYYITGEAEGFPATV
Sequence of Progesterone receptor (Homo sapiens) (P06401 whole entry, looked up): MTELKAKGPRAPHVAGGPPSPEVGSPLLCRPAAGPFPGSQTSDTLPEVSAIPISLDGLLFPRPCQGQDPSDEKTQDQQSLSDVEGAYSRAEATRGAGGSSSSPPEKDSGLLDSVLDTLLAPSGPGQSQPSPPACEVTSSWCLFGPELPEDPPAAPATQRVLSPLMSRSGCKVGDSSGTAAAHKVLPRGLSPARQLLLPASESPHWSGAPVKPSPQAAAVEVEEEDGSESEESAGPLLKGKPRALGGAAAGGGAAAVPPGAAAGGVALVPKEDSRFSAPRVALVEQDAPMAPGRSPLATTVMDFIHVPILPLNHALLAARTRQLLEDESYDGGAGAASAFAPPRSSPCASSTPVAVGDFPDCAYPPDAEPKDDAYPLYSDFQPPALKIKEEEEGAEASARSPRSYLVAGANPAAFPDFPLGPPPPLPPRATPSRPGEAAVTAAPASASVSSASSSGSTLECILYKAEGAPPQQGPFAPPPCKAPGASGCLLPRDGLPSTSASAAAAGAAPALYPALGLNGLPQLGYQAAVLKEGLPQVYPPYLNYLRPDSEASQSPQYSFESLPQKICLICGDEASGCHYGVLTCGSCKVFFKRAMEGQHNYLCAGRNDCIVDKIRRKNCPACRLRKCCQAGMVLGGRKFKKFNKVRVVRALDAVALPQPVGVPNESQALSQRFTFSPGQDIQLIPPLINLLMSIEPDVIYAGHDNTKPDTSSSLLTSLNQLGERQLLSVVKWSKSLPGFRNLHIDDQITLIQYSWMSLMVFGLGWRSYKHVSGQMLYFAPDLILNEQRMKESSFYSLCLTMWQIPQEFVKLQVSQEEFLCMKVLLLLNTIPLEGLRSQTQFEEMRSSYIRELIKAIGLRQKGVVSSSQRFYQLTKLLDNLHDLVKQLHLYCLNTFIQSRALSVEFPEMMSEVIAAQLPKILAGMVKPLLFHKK
Sequence of Thyrotropin receptor (Homo sapiens) (P16473 whole entry, looked up): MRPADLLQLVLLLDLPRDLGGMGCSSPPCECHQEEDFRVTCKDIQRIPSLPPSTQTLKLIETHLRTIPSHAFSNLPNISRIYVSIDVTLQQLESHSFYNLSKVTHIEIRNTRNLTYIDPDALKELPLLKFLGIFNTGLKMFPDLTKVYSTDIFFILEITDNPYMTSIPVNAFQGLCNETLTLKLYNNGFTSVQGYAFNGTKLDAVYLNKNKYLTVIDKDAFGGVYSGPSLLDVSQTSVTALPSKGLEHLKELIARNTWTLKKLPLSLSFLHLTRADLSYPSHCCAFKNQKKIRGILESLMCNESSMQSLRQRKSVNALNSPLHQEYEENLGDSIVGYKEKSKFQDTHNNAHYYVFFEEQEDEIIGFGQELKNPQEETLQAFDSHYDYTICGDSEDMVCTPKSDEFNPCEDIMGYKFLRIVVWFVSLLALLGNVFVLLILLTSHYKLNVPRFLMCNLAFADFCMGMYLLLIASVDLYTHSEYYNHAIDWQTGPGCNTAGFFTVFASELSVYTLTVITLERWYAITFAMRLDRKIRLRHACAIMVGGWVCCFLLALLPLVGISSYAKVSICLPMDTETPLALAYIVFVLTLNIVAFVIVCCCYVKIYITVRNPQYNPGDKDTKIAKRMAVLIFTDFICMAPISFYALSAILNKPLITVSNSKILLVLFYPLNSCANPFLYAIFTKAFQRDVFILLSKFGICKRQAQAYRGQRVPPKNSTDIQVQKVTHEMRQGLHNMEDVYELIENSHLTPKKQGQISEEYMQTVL
Sequence of Estrogen receptor beta (Homo sapiens) (Q92731 whole entry, looked up): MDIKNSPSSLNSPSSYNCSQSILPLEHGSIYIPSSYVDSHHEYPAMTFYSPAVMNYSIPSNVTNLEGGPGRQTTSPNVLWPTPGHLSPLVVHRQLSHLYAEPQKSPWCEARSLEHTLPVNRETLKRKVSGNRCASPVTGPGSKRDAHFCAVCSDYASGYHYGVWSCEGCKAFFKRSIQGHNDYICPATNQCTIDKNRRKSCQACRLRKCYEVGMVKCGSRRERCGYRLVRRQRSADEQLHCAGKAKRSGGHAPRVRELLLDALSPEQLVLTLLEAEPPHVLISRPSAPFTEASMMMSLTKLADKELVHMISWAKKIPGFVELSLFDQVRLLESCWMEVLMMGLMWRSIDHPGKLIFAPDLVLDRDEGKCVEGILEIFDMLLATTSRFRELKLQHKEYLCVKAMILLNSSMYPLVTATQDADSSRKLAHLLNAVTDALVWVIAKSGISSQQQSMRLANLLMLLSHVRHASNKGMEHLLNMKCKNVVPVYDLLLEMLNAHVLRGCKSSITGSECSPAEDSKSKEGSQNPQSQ
Sequence of Thyrotropin-releasing hormone receptor (Homo sapiens) (P34981 whole entry, looked up): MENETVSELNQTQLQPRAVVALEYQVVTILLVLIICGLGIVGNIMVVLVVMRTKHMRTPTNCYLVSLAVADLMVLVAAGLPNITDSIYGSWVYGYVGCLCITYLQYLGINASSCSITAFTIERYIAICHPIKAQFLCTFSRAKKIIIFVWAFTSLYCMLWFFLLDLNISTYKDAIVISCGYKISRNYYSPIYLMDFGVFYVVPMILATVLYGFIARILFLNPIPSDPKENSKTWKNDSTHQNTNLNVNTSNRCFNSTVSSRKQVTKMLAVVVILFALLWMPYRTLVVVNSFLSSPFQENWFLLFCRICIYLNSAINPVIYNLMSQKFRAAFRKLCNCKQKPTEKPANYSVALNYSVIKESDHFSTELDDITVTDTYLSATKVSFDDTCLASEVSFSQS
Sequence of Androgen receptor (Homo sapiens) (P10275 whole entry, looked up): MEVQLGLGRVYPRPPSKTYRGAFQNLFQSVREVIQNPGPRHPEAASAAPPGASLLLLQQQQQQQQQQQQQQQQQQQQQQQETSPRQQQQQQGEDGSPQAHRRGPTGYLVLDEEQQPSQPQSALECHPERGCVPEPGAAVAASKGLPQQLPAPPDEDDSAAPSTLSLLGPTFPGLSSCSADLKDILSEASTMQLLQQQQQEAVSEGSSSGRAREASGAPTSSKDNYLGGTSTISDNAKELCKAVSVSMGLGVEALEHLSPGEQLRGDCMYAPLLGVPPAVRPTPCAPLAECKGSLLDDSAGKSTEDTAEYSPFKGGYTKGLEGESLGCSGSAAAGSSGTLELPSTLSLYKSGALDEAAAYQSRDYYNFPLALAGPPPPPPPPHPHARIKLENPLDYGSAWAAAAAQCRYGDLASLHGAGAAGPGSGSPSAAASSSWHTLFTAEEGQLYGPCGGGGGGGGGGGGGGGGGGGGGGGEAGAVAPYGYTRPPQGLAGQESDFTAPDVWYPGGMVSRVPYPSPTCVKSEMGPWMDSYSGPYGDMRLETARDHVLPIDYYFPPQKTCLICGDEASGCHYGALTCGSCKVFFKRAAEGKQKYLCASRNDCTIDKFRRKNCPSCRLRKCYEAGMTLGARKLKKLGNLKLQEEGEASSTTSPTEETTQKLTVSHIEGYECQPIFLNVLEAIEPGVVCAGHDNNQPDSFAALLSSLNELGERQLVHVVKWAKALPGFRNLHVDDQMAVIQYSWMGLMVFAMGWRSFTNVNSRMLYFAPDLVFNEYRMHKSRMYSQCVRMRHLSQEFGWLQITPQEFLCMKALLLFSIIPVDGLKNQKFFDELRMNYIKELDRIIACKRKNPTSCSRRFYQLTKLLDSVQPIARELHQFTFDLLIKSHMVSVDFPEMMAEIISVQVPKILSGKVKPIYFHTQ

For `CC(=O)N[C@@H](CCC(N)=O)C(=O)O`, the Potency result in experiment [1], in experiment [2], in experiment [3], in experiment [4], in experiment [5] and in [6] was “inactive” throughout. Moreover, the Potency result in experiment [8], in experiment [9] and in experiment [10] was “inactive” in each case. The outcome in experiment [7], in [11], in experiment [12] and in experiment [13] was inactive.
As to `COc1cc(CCC(C)=O)ccc1O`, the Potency entry in [1], in experiment [2], in experiment [3], in experiment [14], in experiment [15] and in experiment [5] was “inactive” throughout. Besides, the Potency entry in experiment [16], in experiment [8], in experiment [9] and in experiment [17] was “inactive” throughout. Moreover, the result in [7], in [18], in [11] and in experiment [12] was inactive.
Consider `O=C(O)c1ccccc1-c1ccc(C(F)(F)F)cc1`, for which the Potency result in experiment [1], in [2], in experiment [4], in experiment [14], in experiment [5] and in [6] was “inactive” throughout. Further, the Potency entry in [16], in experiment [8], in [9] and in experiment [10] was “inactive” in each case. Further, the compound was classed as inactive in experiment [19], in [7], in [18], in experiment [11], in experiment [12] and in experiment [13].
Consider `C=C(C)C1CC=C(C)C(O)C1` (stereo not drawn), for which the Potency result in experiment [1], in experiment [2], in [4], in experiment [14], in experiment [5] and in experiment [6] was “inactive” each time. The Potency entry in experiment [16] and in [10] was “inactive” throughout. In addition, the call in experiment [19], in experiment [7], in experiment [12] and in experiment [13] was inactive. In addition, in experiment [8], the Potency was 17.3 µM (active).
On to `COc1cc(O)cc(O)c1`, for which the Potency entry in experiment [1], in experiment [2], in [4], in experiment [14], in experiment [5] and in experiment [6] was “inactive” in each case. The Potency entry in experiment [16], in experiment [8], in experiment [9] and in experiment [10] was “inactive” throughout. Also, the compound was classed as inactive in experiment [19], in experiment [7], in experiment [18], in [12] and in [13].
Take `CC(C)(C)C(=O)/C=C/c1ccc(Cl)cc1`: the Potency result in experiment [1], in experiment [2], in [3], in [5], in experiment [6] and in [16] was “inactive” throughout. Further, the Potency entry in [8], in experiment [9], in [10] and in experiment [17] was “inactive” throughout. For the same compound, the outcome in experiment [19], in [7], in experiment [18], in experiment [11], in experiment [12] and in [13] was inactive.
In the case of `CCCCC1CCCCC(=O)O1` (stereo not drawn), the Potency entry in experiment [1], in [2], in [4], in [14], in experiment [5] and in [6] was “inactive” each time. Also, the Potency result in experiment [16], in experiment [8], in experiment [9] and in experiment [10] was “inactive” each time. The compound was called inactive in [19], in experiment [7], in [18], in [11], in [12] and in [13].
For `Nc1cc(N)cc(C(=O)O)c1`, the Potency result in experiment [1], in experiment [2], in experiment [3], in [4], in [14] and in [6] was “inactive” each time. Also, the Potency entry in experiment [8], in experiment [10] and in [17] was “inactive” in each case. The result in experiment [7], in [18], in experiment [11] and in experiment [12] was inactive.
Consider `CC(C)COC(=O)c1ccccc1O`, for which the Potency result in experiment [1], in experiment [2], in experiment [4], in experiment [14], in experiment [5] and in experiment [6] was “inactive” in each case. In addition, the Potency entry in experiment [16], in experiment [8], in [9], in [10] and in experiment [17] was “inactive” in each case. The compound was classed as inactive in experiment [19], in experiment [7], in [18], in [11], in [12] and in [13].
